High-throughput results deposited in PubChem by National Center for Advancing Translational Sciences (NCATS).
Shown are actives, neighbours in structure and some others; about 6.3% of the full set was active somewhere.
Gal4-VP16 FLuc: counter-screen for ROR gamma inhibitors: Gal4-VP16 reporter. Drosophila S2 Gal4-VP16 UAS-luciferase, luminescence, 20 h. Potency, µM (top dose mostly 53.6 µM), without a hit: at the top dose activity, negative = inhibition, hits mostly inhibitors. 3.5% of 310,000 active;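 further: Gal4-VP16 expression switched on by copper sulfate through the metallothionein promoter; on the % scale 0 is the no-effect control and ±100 the full control effect; nearly all actives have a fitted effect of over 50% in size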
TGFb inhibitor: TGF-b pathway inhibition; HepG2 CAGA-GFP TGF-b/SMAD3 reporter, GFP fluorescence, 18 h; TGF-beta stimulated, 500 pg/mL final; Potency, µM (top dose mostly 46.1 µM), without a hit: at the top dose activity, negative = inhibition, usual class: inhibitors; 1.2% of 410,000 active; AID 588855; further: on the % scale 0 is the no-effect control and ±100 the full control effect; nearly all actives have a fitted effect of over 65% in size
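Smad-responsive CAGA-GFP expression was quantified in HEPG2 cells exposed to compounds and 500 pg/mL final TGF-beta for 18 h at 37 degrees C; unstimulated wells defined full inhibition.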
ATXN2 expr inh: inhibitors of ATXN2 expression | HEK-293 ATXN2-luciferase reporter, luminescence, 24 h | Potency, µM (highest dose often 57 µM), for the others: top-dose activity change, negative = inhibition, actives largely listed as inhibitors | 0.72% of 360,000 active | AID 1745845; further: on the % scale 0 is the no-effect control and ±100 the full control effect; nearly all actives have a fitted effect of over 55% in size
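ATXN2-luciferase reporter cells (luciferase flanked by upstream and downstream ATXN2 gene portions) were treated 24 h at 37 °C with compounds at up to 57 uM. SteadyGlo luminescence gave expression; GF-AFC fluorescence gave viability.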
S2 tox: reduces viability in counter-screen for ATXN expression inhibitors; 0.49% of 400,000 active; Potency, µM (highest dose often 56.7 µM), hits mostly cytotoxic; S2 cells (HEK-293 line with an ATXN2-luciferase reporter) viability, CellTiter-Fluor protease fluorescence, 24 h; further: nearly all actives have a fitted effect of over 40% in size
RORg inh: blocks mouse ROR gamma transcriptional activity | Drosophila S2 Gal4-RORgamma UAS-luciferase reporter, 20 h | 5.4% of 310,000 active | P51450 | Potency, µM (titrated, usually from 53.6 µM), for the others: at the highest dose activity change, negative = inhibition, most hits filed as inhibitors; further: on the % scale 0 is the no-effect control and ±100 the full control effect; nearly all actives have a fitted effect of over 60% in size
Target sequence (P51450 whole entry, looked up, the tested form may be a part): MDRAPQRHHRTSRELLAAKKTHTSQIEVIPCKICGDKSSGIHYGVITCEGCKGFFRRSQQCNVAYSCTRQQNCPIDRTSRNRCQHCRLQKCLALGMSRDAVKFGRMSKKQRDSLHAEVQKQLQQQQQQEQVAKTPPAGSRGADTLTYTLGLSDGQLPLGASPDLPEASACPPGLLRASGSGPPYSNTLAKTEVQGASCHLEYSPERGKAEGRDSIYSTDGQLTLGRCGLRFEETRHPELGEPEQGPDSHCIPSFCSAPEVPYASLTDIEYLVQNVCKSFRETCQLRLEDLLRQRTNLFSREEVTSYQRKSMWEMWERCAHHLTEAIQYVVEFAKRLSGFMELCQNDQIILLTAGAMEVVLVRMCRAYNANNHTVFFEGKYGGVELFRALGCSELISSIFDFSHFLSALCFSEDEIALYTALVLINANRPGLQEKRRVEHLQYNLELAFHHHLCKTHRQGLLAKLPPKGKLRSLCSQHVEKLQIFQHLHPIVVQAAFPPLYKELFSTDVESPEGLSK
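Stable Schneider cell line, Gal4 DNA-binding domain fused to ROR gamma, UAS-luciferase. Cmpd 1 hr RT → CuSO4 700 uM final → 20 hr RT → luciferase reagent 10 min → luminescence.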
HepG2 tox: counter-screen for TGF-b inhibitors: cytotoxicity in HepG2 cells; HepG2 CAGA-GFP viability, ATP luminescence, 18 h; Potency, µM (series often up to 46.1 µM), for inactives: at the highest dose activity change, negative = cytotoxicity, actives largely listed as cytotoxic; 0.76% of 410,000 active
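HepG2 CAGA-GFP cells (1000/well, DMEM with 1% FBS) received compound, then TGF-beta at 500 pg/mL final, and were incubated 18 hours at 37 degrees C. Viability was read by CellTiter-Glo luminescence. Media-only wells were set as complete cell-killing and DMSO as no toxicity.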
* hit, by the source's call; i = inactive; ? = inconclusive; . = no result shown; [ ] = another dose, or the depositor's remark. The call rests on the fitted dose curve; in most records, active means well fitted curve in the direction sought with a large enough effect; inconclusive means small, poorly fitted or top-dose-only effect, or another doubt; inactive means no such curve, though single readings can be large; an effect the other way counts as inactive or inconclusive. Potency means the concentration at half of the fitted maximal effect.

SMILES | Gal4-VP16 FLuc | TGFb inhibitor | ATXN2 expr inh | S2 tox | RORg inh | HepG2 tox
OC(COc1cccc2ccccc12)CN1CCN(c2cccc(Cl)c2)CC1 (stereo not drawn) | -9% | -10% | . | ? | -17% | -2%
COC/C=C/C1=CC2=CC(=O)C(C)(OC(=O)c3cnc4ccccc4n3)C(=O)C2=CN1Cc1ccc(OC)cc1 (stereo not drawn) | -1% | ? | -14% | ? | 3% | -4%
CC1(C)CC(=O)C(C=Nc2cc(C(=O)c3ccccc3)ccc2N)=C(O)C1 | ? | -8% | 50% | i | 7.9µM* | -7%
COC(=O)c1ccc(Cl)cc1NC(=O)N1CCC(CN2CCC(C)CC2)CC1 | . | -28% | -16% | i | . | -93%
CC(=O)N1c2ccccc2C(=O)C1N1CCN(c2cc(Cl)ccc2C)CC1 (stereo not drawn) | . | 0% | . | . | . | -39%
COc1cccc(N2CCN(c3ncnc4c3cnn4-c3ccc(C)cc3C)CC2)c1 | -13% | ? | 7.9µM* | 10µM* | 36% | -60%
COc1ccc(-c2cc(C(=O)OCC(=O)NC3CC3)c3ccccc3n2)cc1 | . | 2% | . | i | . | -8%
Oc1ccccc1N=Cc1c(O)ccc2ccccc12 | ? | ? | -2% | ? | 8.9µM* | -59%
CN(/N=C\c1ccc(O)c(O)c1)c1nc(-c2ccccc2)cc(-c2ccccc2)n1 | 3.2µM* | ? | -24% | i | 2.5µM* | -4%
O=C(NC1CCN(Cc2ccc(F)cc2)CC1)c1ccccc1 | -5% | ? | -9% | i | -14% | 3%
N#CC(C#N)=NNc1ccc2cn[nH]c2c1 | . | ? | ? | 16µM* | . | -28%
CSc1oc(-c2ccc(F)cc2)nc1S(=O)(=O)c1ccc(Br)cc1 | . | 0% | 4% | i | . | 0%
CC(C)CC(N)c1csc(Nc2ncccn2)n1 (stereo not drawn) | . | 11µM* | ? | ? | . | -23%
Cc1ccc(C(=O)Nc2ccc3c(c2)OCCO3)c(C)c1 | 4.5µM* | 10% | 5µM* | i | 3.2µM* | -30%
N#Cc1cc2c(nc1SCc1nc3ccccc3[nH]1)CCC2 | 11µM* | . | . | . | 10µM* | .
CCC(=O)N[C@@H]1Cc2ccccc2[C@@H](c2ccccc2)C1 | 8.9µM* | . | . | . | -38% | .
Cc1cc2nc(NC3=NCN(CCN4CCOCC4)CN3)nc(C)c2cc1C | 2% | . | . | . | -10%[10 µM] | .
CC(=O)Nc1cccc(-c2cn3ccccc3n2)c1 | -20% | -9% | . | i | 3% | -4%
CC(=O)Nc1ccc(NC(=S)NC(=O)/C=C/c2ccco2)cc1 | 17% | 5% | 14% | i | 20% | 3%
COc1ccc(C(=O)N(Cc2cc3cccc(C)c3nc2N(C)C)CC2CCCO2)cc1 (stereo not drawn) | . | . | . | i | . | .
Cc1cccc(N2C(=O)CSC23C(=O)N(CC(=O)NCc2ccccc2Cl)c2ccccc23)c1 (stereo not drawn) | . | -4% | -9% | i | . | -26%
COc1ccc(CNC(=O)C2Cc3c(-c4ccc5c(c4)OCO5)ccnc3O2)cc1OC (stereo not drawn) | . | 1% | -16% | i | . | -3%
CCOC(=O)C1=CNS(=O)(=O)NC1c1ccccc1 (stereo not drawn) | . | 15% | 13% | i | . | 19%
C=CCN=C1NN=C(c2cc(C)n(CC=C)c2C)CS1 | ? | -19% | 27µM* | i | 11µM* | -14%
COc1ccc(S(=O)(=O)N2CC(C)N(C(=O)N(C)C)C2C(C)C)cc1 (stereo not drawn) | -7% | -9% | -22% | i | -8% | -29%
SMILES | Gal4-VP16 FLuc | TGFb inhibitor | ATXN2 expr inh | S2 tox | RORg inh | HepG2 tox
Cc1ccn2cc(-c3cccc(NC(=O)C(C)C)c3)nc2c1 | ? | -18% | 1% | i | 4µM* | -16%
Cc1cccc(CNC(=O)c2c3n(c(C)cc2=O)-c2ccccc2SC(c2sccc2C)C3)n1 (stereo not drawn) | . | . | . | i | . | .
CCCCC(=O)Nc1nnn(CCC)n1 | 6% | 19% | 3% | i | 15% | -11%
Nc1nn2c(C(F)(F)F)cc(=O)[nH]c2c1N=Nc1cccc(F)c1 | -16% | 6% | -8% | i | 10µM* | -5%
CCNC(=S)N/N=C/c1cccc(C)c1 | 0.89µM* | 8% | 30% | i | 0.89µM* | 10%
CCOc1ccccc1C1CC(=O)NC(C)=C1C(=O)OC1CCCCCC1 (stereo not drawn) | . | ? | -3% | i | . | 16µM*
O=C(Nc1cc(Cl)cc2c1[nH]c1cnccc12)c1cccnc1 | -14% | . | 10% | . | -10% | .
CCN(CC)CCN1C(=O)c2ccccc2NC1c1ccc(OC)c(COc2ccc(NC(C)=O)cc2)c1 (stereo not drawn) | . | -7% | . | . | . | -37%
O=C(Cn1c(SCC(=O)Nc2ccc(F)cc2)nc2ccccc21)NCc1ccc(Cl)cc1 | . | 13µM* | -27% | ? | . | -98%
S=C(Nc1ccccc1)N1CCOCCOCCN(C(=S)Nc2ccccc2)CCOCCOCC1 | -24% | -16% | -15% | i | 18µM* | -17%
